Test: High-throughput drug toxicity screening in the BPDCN cell line Cal-1 (AID 1224825)
Conditions: Cal-1 BPDCN cell viability, qHTS; at 45.8 µM (top of the series)
Summary of the method: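 Exponentially growing Cal-1 cells, 500 per well in phenol red-free RPMI with 10% FBS, were exposed to compounds for 48 h at 37 °C, 5% CO2. Viability was read by CellTiter-Glo luminescence and normalised to DMSO (100%) and 9.2 uM bortezomib (0%).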

| SMILES | viability (% of control) [%] |
| --- | --- |
| CC(=O)OCC1=C(C(=O)O)N2C(=O)[C@@H](N)[C@@H]2SC1 | 15.5 |
| CN[C@@H]1Cc2cccc3[nH]c(=O)n(c23)C1 | 119 |
| COc1ccc2c(c1)[C@]13CCCCC1C(C2)N(C)CC3 (some centres not stated) | 93.4 |
| C[C@H]([C@H](O)CCC(C)(C)O)[C@H]1CC[C@@]2(O)C3=CC(=O)[C@@H]4C[C@@H](O)[C@@H](O)C[C@]4(C)[C@@H]3CC[C@]12C | 110 |
| COC(=O)[C@@H](N)CCCN=C(N)N[N+](=O)[O-] | 132 |
| C[C@@H]1CC[C@@]2(OC1)O[C@H]1C[C@H]3[C@@H]4CC=C5C[C@@H](O[C@@H]6O[C@H](CO)[C@@H](O[C@@H]7O[C@@H](C)[C@H](O)[C@@H](O)[C@@H]7O)[C@H](O)[C@@H]6O[C@@H]6O[C@@H](C)[C@H](O)[C@@H](O)[C@@H]6O)CC[C@]5(C)[C@@H]4CC[C@]3(C)[C@@H]1[C@H]2C | 12.9 |
| C[C@]12Cc3cn[nH]c3C[C@@H]1CC[C@@H]1[C@H]2CC[C@@]2(C)[C@H]1CC[C@]2(C)O | 111 |
| C[C@@H]1CC[C@H]2[C@@H](C)C(=O)O[C@@H]3O[C@@]4(C)CC[C@H]1[C@]32OO4 | 98.1 |
| COC[C@H]1OC(=O)c2coc3c2[C@@]1(C)C1=C(C3=O)[C@@H]2CC[C@H](O)[C@@]2(C)C[C@@H]1OC(C)=O | 9.36 |
| C[C@]12CC[C@@H]3[C@@H](CCC4=CC(=O)CC[C@@H]43)[C@@H]1CC[C@@H]2OC(=O)CCc1ccccc1 | 104 |
| COc1cc([C@@H]2c3cc4c(cc3[C@@H](O)C3COC(=O)C32)OCO4)cc(OC)c1O (some centres not stated) | 5.19 |
| O=c1cccc2n1CC1CNC[C@H]2C1 | 13.3 |
| C[C@@H]1O[C@@H](O[C@@H]2C=C3CC[C@@H]4[C@@H](CC[C@]5(C)[C@H](c6ccc(=O)oc6)CC[C@@]45O)[C@@]3(C)CC2)[C@H](O)[C@H](O)[C@H]1O | 3.76 |
| CC(C)(O)C=CC(=O)[C@](C)(O)[C@H]1[C@H](O)C[C@]2(C)[C@@H]3CC=C4[C@@H](C=C(O)C(=O)C4(C)C)[C@]3(C)C(=O)C[C@@]12C | 2.59 |
| Cc1ccccc1-n1c(Cn2ncc3c(N)ncnc32)nc2cccc(C)c2c1=O | 17.1 |
| Cc1[nH]nc2ccc(-c3cncc(OC[C@@H](N)Cc4c[nH]c5ccccc45)c3)cc12 | 1.66 |

| SMILES | viability (% of control) [%] |
| --- | --- |
| Clc1ccccc1C(c1ccccc1)(c1ccccc1)n1cccn1 | 108 |
| C#C[C@]1(O)C=C[C@@H]2[C@@H]3CCC4=CC(=O)CC[C@@H]4[C@H]3CC[C@@]21CC | 74.7 |
| CN(C)[C@@H]1C(=O)C(C(N)=O)=C(O)[C@@]2(O)C(=O)C3=C(O)c4c(O)cccc4[C@@](C)(O)[C@H]3[C@H](O)[C@@H]12 | 100 |
| C[C@]12CC[C@H]3[C@@H](CCC4=CC(=O)CC[C@@]43C)[C@H]1CC[C@H]2OC(=O)CCC1CCCC1 | 104 |
| CC(=Cc1csc(C)n1)[C@@H]1C[C@H]2O[C@]2(C)CCC[C@H](C)[C@@H](O)[C@@H](C)C(=O)C(C)(C)[C@@H](O)CC(=O)O1 | 17 |
| COCC1(CO)C(=O)C2CCN1CC2 (configuration not stated) | 2.52 |
| O=C(N[C@H]1CN2CCC1CC2)c1ccc(Cl)cc1 | 106 |
| C[C@@H]1[C@H](O)[C@@H](C)C=CC=CCCC=CC=CC=CC=C[C@H](O[C@H]2O[C@@H](C)[C@H](O)[C@@H](N)[C@@H]2O)CC2O[C@](O)(C[C@@H](O)[C@H](O)CC[C@@H](O)C[C@@H](O)C[C@@H](O)CC(=O)O[C@H]1C)C[C@H](O)[C@H]2C(=O)O | 124 |
| CCOP(=O)(OCC)C(C)NC(=O)N(CCCl)N=O (configuration not stated) | 103 |
| CCC(=O)OC1CCC2C3CCC4=CC(=O)CC[C@@]4(C)C3CC[C@]12C (some centres not stated) | 105 |
| CC[C@@]1(O)C(=O)OCc2c1cc1n(c2=O)Cc2cc3ccccc3nc2-1 | 3.88 |
| CC1=C(O)C(=O)C=C2C1=CC=C1[C@@]2(C)CC[C@@]2(C)[C@@H]3C[C@](C)(C(=O)O)CC[C@]3(C)CC[C@]12C | 7.21 |
| CC(C)(C)[C@]1(O)C[C@@H]2OC(=O)C[C@@]23C(=O)O[C@@H]2OC(=O)[C@H](O)C213 (some centres not stated) | 124 |
| O=C(Nc1ccncc1)C(=O)c1cn(Cc2ccc(Cl)cc2)c2ccccc12 | 16.2 |
| O=[N+]([O-])c1ncc[nH]1 | 122 |
| COc1cc2cc(c1Cl)N(C)C(=O)C[C@H](OC(=O)C(C)C)[C@]1(C)O[C@H]1[C@H](C)[C@@H]1C[C@@](O)(NC(=O)O1)[C@H](OC)C=CC=C(C)C2 | 4.31 |
